Only some compounds are listed: those with a hit (about 3.1% of all), similar ones and a draw of the others.
uPA surface inh: qHTS for Inhibitors of Cell Surface uPA Generation | cell surface uPA generation assay, qHTS | Potency, µM (top dose mostly 38.3 µM), hits mostly inhibitors | 330,000 tested, 0.31% active | AID 540303, 2011; active = well fitted inhibition curve with a large enough effect; inconclusive = small, poorly fitted or top-dose-only effect; inactive = no such curve, though single readings can be large or run the other way; tested in mouse RAW 264.7 cells; also: nearly all actives have a fitted effect of over 55% in size
DRD3 agonist: qHTS of D3 Dopamine Receptor Agonist: qHTS; 410,000 tested, 0.58% active; max activation, %; AID 652048, 2013; D3R DiscoveRx beta-arrestin cells, luminescence, 90 min; in the data active = max activation above about 30%
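Cells at 1500/well, incubated overnight, then treated with pinned compounds (dopamine as control) for 90 min at 37 degrees C. DiscoveRx reagent added for 30 - 60 minutes at room temperature; luminescence read.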
RGS4 inh: Inhibitors of Regulator of G Protein Signaling (RGS) 4: qHTS; Regulator of G-protein signaling 4 (Homo sapiens), P49798; AID 504845, 2011; 390,000 tested, 0.039% active; Potency, µM (highest dose often 114 µM), usual class: inhibitors; Transcreener GDP fluorescence polarization, RGS4-accelerated GTP hydrolysis; active = well fitted inhibition curve with a large enough effect; inconclusive = small, poorly fitted or top-dose-only effect; inactive = no such curve, though single readings can be large or run the other way; also: nearly all actives have a fitted effect of over 75% in size
Target sequence (P49798 whole entry, looked up): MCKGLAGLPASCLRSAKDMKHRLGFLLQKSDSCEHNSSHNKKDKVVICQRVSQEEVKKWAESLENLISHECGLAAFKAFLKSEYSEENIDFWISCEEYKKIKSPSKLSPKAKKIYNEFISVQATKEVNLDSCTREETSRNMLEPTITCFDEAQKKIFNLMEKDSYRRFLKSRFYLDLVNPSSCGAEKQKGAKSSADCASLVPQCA
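MLSMR compounds (23 nl, pin-transferred) preincubated 10 min at room temperature with a 500nM (2x) first reagent, then RGS4 at 900nM (2x) plus Transcreener GDP mix added; fluorescence polarization (620/688 nm) read before and after 90 min at 30 °C.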
D3 antag: qHTS of D3 Dopamine Receptor Antagonist: qHTS. D(3) dopamine receptor (Homo sapiens), P35462. 360,000 tested, 2.5% active. max response, negative = inhibition, %. D3R cells, DiscoveRx beta-arrestin luminescence, antagonist mode; stronger effect = lower value; in the data active = max response below about -50%; inconclusive = no clear call, values can overlap the other calls
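Cells plated overnight at 1500 cells/well, then exposed to library compounds with dopamine controls for 90 minutes at 37 degrees C. DiscoveRx reagent added for 30–60 minutes at room temperature; luminescence read, quantitative HTS format.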
Of the large screens only hits and unclear results are named; the others gave an inactive call; ! = not confirmed by another sample.

c1c(C2CCCCC2)n[nH]c1CN1CCCCC1	D3 antag -73
Cc1nc(-c2ccc(F)cc2)sc1CCNC(=O)c1cccs1	none (no result: uPA surface inh, D3 antag)
CS(=O)(=O)OCCCNCCCOS(C)(=O)=O	none (no result: uPA surface inh, RGS4 inh, D3 antag)
CCC(C#CCN1CCCCC1)(CC)OCCC#N	D3 antag -55.9
O=C(Nc1nnc(SCc2ccc(F)cc2)s1)c1cnccn1	none
O=C(COC(=O)/C=C/C(=O)OCC(=O)NC12CC3CC(CC(C3)C1)C2)NC12CC3CC(CC(C3)C1)C2	D3 antag -59
NNc1nc(Nc2ccccc2)nc(N2CCCCC2)n1	D3 antag inconclusive
COc1ccc(NC(=O)CN(C)CC(=O)N(C)C2(C#N)CCC(C)CC2)cc1 (configuration not stated)	D3 antag -50.4
Cc1nnc(N2CCC(C(=O)N3CCCCC3)CC2)c2nn(-c3ccccc3)c(C)c12	none (no result: uPA surface inh, D3 antag)
Cc1ccc(N2CCN(c3nc4ccc(C(=O)c5ccccc5)cc4n4cnnc34)CC2)c(C)c1	none (no result: uPA surface inh, D3 antag)
Cc1cc(Nc2ccc(Br)cc2)nc(C)n1	none (no result: uPA surface inh, D3 antag)
CCCCNc1c(-c2ccc(Sc3ccc(OC)cc3)cc2)nc2cc(C)ccn12	uPA surface inh inconclusive, DRD3 agonist 56
NC(Cc1ccccc1)C(=O)O (configuration not stated)	none (no result: uPA surface inh, RGS4 inh, D3 antag)
COc1cccc(C(NC(=O)C2CCN(CCCOc3ccccc3)CC2)c2ccccn2)c1 (configuration not stated)	D3 antag -88.6 (no result: uPA surface inh, RGS4 inh)
O=C(NCc1cccnc1)/C(=C/c1ccc([N+](=O)[O-])cc1)NC(=O)c1ccccc1	DRD3 agonist 31.5
Cc1cc(S(=O)(=O)c2ccc(Cl)cc2)nc(S(=O)(=O)c2ccc(Cl)cc2)c1C#N	D3 antag -77 (no result: uPA surface inh, RGS4 inh)
Cc1ccc(-n2ncc(C(=O)Nc3cc(Cl)cc(Cl)c3)c2C2CCNCC2)cc1C	uPA surface inh 11.2µM
Oc1c(CN2CCOCC2)cc(CN2CCOCC2)c(O)c1CN1CCOCC1	RGS4 inh inconclusive
COc1cccc(NC(=O)NNC(=O)CCc2ccc(O)c(O)c2)c1	DRD3 agonist 67, RGS4 inh inconclusive
Cc1ccc2c(c1)c(=O)c1ccccc1n2CCCC(=O)Nc1cc(Cl)ccc1C	none (no result: uPA surface inh, D3 antag)
CCOc1cccc(CC(=O)N2CCc3c([nH]c4ccc(OC)cc34)C2c2ccc(F)cc2)c1OCC (configuration not stated)	none (no result: uPA surface inh, D3 antag)
CC(=O)OCC(NC(=O)C1CCCN1C(=O)OC(C)(C)C)C1OC(n2cc(F)c(=O)[nH]c2=O)C(OC(C)=O)C1OC(C)=O (configuration not stated)	none (no result: uPA surface inh, DRD3 agonist, D3 antag)
COc1ccc(N2C(=O)C3ON(C4SC(=S)N(C)C4(C)C)C(c4ccc(Cl)cc4)C3C2=O)cc1 (configuration not stated)	none
COc1ccccc1CNC(=O)c1cc(S(=O)(=O)N2CCCCCC2)cn1C	none (no result: uPA surface inh, D3 antag)
CC(=O)/C(=N\Nc1cccc(Cl)c1)Sc1nnc(-c2ccccc2)n1-c1ccccc1	D3 antag -54.1
COc1cccc(-c2cccc3c2NC(=O)C3(C)Cc2cccc(F)c2)c1 (configuration not stated)	D3 antag -70.0 (no result: uPA surface inh, RGS4 inh)
COc1cc(C(=O)NCc2ccc(OCCN(C)C)cc2)cc(OC)c1OC	D3 antag -95
Cc1cc(C)c(NC(=O)C(C)n2c(=O)c(C(F)(F)F)nc3ccccc32)c(C)c1 (configuration not stated)	none (no result: uPA surface inh, D3 antag)
Cc1n[nH]c(=S)n1/N=C/c1ccccc1OCc1ccc(Cl)cc1	D3 antag -51
CC(O)CCc1ccc(O)cc1 (configuration not stated)	none
Cc1ccc2c(=O)cc(C(=O)Nc3sc4c(c3C(=O)NCC3CCCO3)CCCC4)oc2c1C (configuration not stated)	none (no result: uPA surface inh, D3 antag)
CN1CCN(C(c2ccc(F)cc2)c2ccc3cccnc3c2O)CC1 (configuration not stated)	none
COc1cc(NC(=O)CCN2CCN(c3ccccc3)CC2)cc(OC)c1	none (no result: uPA surface inh, DRD3 agonist, D3 antag)

From PubChem
